Laboratory results from PubChem BioAssay.
Active and inactive are the calls of the source.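 How the source made its calls, unless noted: active means NADPH fluorescence slope more negative than the mean of all samples by about 3 SD, 99.7% confidence; inactive means the rest.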

Assays:
[1] = inhibitors of TNFa-induced NFkB p65 translocation, primary screen, imaging, HUVEC, MLSMR starter and 10KST1 sets (AID 438;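 active means inhibition above 20% together with a positive visual image hit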;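 further: compound added about 3h40 before a 20 min TNFalpha stimulation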;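 on inhibition: signal is the nuclear over cytoplasmic p65 intensity ratio per well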); conditions: HUVEC TNFa-induced p65 nuclear translocation; cell count: measured here: nuclei count (cytotoxicity indicator), at 2.08 µM; inhibition: at 2 µM, stronger effect = higher value, 0% TNFa-plus-vehicle, 100% no-TNFa wells
[2] = endothelial E-selectin expression blockers – imaging, HUVEC, immunofluorescence, MLSMR starter and 10KST1 sets, primary screen (AID 487;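 active means visually confirmed hit in the image check and inhibition above 20%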;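 on inhibition: signal is fraction of cell area covered by stained E-selectin grains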;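 on nuclei count: 100% = median nuclei count of all wells on the same plate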); conditions: HUVEC TNFalpha-induced E-selectin immunofluorescence imaging, at 2 µM; inhibition: stronger effect = higher value; nuclei count: measured here: cell number, toxicity
[3] = Primary imaging screen for DUSP6 inhibitors that restore phospho-Erk in transfected HeLa cells, chemical complementation (AID 609;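 active means compounds giving at least 50% inhibition in the cell-based MKP-3 phosphatase rescue imaging test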;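 on inhibition: phospho-Erk level distribution per well compared with pooled transfected vehicle control wells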); conditions: HeLa MKP-3 transfected, phospho-Erk imaging KS statistic, at 10 µM, cells stimulated with TPA for 15 min
[4] = biological target: Dual specificity protein phosphatase 6 (Homo sapiens) (UniProt Q16828); experiment: as above; conditions: HeLa MKP-3 transfected, phospho-Erk imaging KS statistic; at 10 µM; stronger effect = higher value; cells stimulated with TPA for 15 min
[5] = biological target: Voltage-gated potassium channel subunit beta-2 (Rattus norvegicus) (UniProt P62483); experiment: inhibitors of rat Kvbeta2 reductase activity – biochemical, NADPH fluorescence, primary screen (AID 622;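 active means fluorescence slope higher than the sample average by over 3 SD, cut at about -0.22 in these data, passing the limit was not always enough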;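 further: slope of raw intensity against log time taken from 70 to 1610 s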); conditions: recombinant KvBeta, 4-cyanobenzaldehyde reduction, at 10 µM, stronger effect = higher value
[6] = biological target: Voltage-gated potassium channel subunit beta-2 (Rattus norvegicus) (UniProt P62483); experiment: enhancers of rat Kvbeta2 NADPH turnover – biochemical, NADPH fluorescence, primary screen (AID 623); conditions: Recombinant KvBeta, NADPH fluorescence decrease slope, 10 min; at 10 µM; stronger effect = lower value;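 further: fluorescence intensity change per second fitted from 20 to 320 s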
[7] = biological target: Alpha-2C adrenergic receptor (Homo sapiens) (UniProt P18825); experiment: compounds altering alpha2C-coupled GIRK flux – cell-based, HEK293 alpha2C/GIRK1/2, thallium flux, primary screen (AID 624;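 active means fluorescence slope after compound addition differing from the mean of all screened samples at 99.7% confidence, in either direction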;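 further: slope of fluorescence ratio to pre-addition baseline per second over 15 to 24 s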); conditions: thallium flux BTC fluorescence, at 10 µM, actives lie on both sides
[8] = loss of swimming-algae plug formation – whole organism, Chlamydomonas reinhardtii, WT vs cilia-less mutant, absorbance, 96-well, primary screen (AID 463189;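 active means inhibition at or above 50% relative to wild type and mutant plate controls; inactive means inhibition below 50%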;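 further: 0% = wild type cc124 cells in DMSO and 100% = ciliumless bld1 mutant cells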); conditions: Chlamydomonas reinhardtii gravitaxis, OD600 absorbance, 2 days; at 10 µM; stronger effect = higher value
[9] = measured here: cell density z-score
[10] = measured here: nuclear c-Myc green intensity z-score
[11] = measured here: nuclear pErk red intensity z-score, stronger effect = higher value

Sequence of Dual specificity protein phosphatase 6 (Homo sapiens) (Q16828 whole entry, looked up): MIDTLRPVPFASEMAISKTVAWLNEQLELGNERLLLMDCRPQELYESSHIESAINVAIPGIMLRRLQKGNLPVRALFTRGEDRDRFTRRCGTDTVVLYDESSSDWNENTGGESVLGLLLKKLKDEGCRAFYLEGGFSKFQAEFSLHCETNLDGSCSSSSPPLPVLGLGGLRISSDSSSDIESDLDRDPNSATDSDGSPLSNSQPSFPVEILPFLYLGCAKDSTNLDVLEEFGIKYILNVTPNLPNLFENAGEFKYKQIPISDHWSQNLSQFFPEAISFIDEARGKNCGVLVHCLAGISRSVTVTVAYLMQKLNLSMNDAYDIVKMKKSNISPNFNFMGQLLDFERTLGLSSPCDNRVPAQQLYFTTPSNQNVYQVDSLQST
Sequence of Voltage-gated potassium channel subunit beta-2 (Rattus norvegicus) (P62483 whole entry, looked up): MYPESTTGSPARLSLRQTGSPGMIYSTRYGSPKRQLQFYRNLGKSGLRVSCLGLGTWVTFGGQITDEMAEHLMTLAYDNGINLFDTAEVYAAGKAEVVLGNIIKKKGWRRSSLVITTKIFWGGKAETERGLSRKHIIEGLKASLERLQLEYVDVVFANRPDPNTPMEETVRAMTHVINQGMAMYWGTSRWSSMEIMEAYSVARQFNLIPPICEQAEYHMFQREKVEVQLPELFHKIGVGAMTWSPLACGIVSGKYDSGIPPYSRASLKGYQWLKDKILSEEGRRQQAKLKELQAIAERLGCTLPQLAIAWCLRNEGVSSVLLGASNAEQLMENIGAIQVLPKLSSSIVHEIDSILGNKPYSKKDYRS
Sequence of Alpha-2C adrenergic receptor (Homo sapiens) (P18825 whole entry, looked up): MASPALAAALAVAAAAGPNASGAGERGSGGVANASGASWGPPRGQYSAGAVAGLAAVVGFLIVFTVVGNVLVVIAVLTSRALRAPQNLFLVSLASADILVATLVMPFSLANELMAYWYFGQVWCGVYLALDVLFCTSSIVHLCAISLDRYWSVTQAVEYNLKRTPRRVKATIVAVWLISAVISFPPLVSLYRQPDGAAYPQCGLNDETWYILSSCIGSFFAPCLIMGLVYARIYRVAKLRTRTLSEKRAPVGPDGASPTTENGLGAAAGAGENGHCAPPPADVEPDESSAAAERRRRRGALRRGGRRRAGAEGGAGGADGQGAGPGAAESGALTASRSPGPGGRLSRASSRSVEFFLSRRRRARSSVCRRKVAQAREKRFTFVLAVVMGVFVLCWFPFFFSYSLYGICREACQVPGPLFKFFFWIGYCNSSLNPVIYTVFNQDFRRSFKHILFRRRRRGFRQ

SMILES	cell count [1]	inhibition [1]	inhibition [2]	nuclei count [2] [%]	z-score [3, 9]	z-score [3, 10]	z-score [3, 11]	inhibition [4]	fluorescence slope [5]	NADPH fluorescence slope [6]	slope [7]	inhibition [8]
CC12CCC(C(=O)NCCCN3CCOCC3)(OC1=O)C2(C)C (stereo not drawn)	297	5.1% (inactive)	12.1% (inactive)	126	0.486	0.456	1.46	8.76% (inactive)	-0.425 (inactive)	-0.000122 (inactive)	0.0052 (inactive)	-10.2% (inactive)
COC(=O)C1=C(C)N=C2SC(C)C(=O)N2C1/C=C/c1ccccc1OC (stereo not drawn)	366	3.2% (inactive)	-74.7% (inactive)	143	-1.74	0.498	0.497	-1.75% (inactive)	-0.423 (inactive)	-0.00012 (inactive)	0.00673 (inactive)	-14.7% (inactive)
CCCOC(=O)C1[C@H]2C(=O)N(Cc3ccco3)C[C@]23C=C[C@H]1O3 (stereo partly drawn)	337	-2.3% (inactive)	-90.3% (inactive)	155	-0.841	0.28	-0.596	-7.01% (inactive)	-0.424 (inactive)	-0.000134 (inactive)	0.00455 (inactive)	1.77% (inactive)
COc1ccc(C(=O)Cn2c(Br)nc3c2c(=O)n(C)c(=O)n3C)cc1OC	296	-12.5% (inactive)	28.7% (inactive)	116	-1.61	0.384	-0.0762	-1.75% (inactive)	-0.471 (inactive)	-1.3e-05 (inactive)	0.00557 (inactive)	-16.3% (inactive)
O=C(NCCCn1ccnc1)C(Cc1ccccc1)N1C(=O)c2ccccc2C1=O (stereo not drawn)	340	-6.9% (inactive)	-73.9% (inactive)	125	0.63	-0.478	-0.334	1.6e-07% (inactive)	-0.46 (inactive)	-0.000126 (inactive)	0.00809 (inactive)	3.02% (inactive)
N#C/C(=C\N1CCN(Cc2ccc3c(c2)OCO3)CC1)c1nc2ccccc2s1	359	-3.7% (inactive)	-122% (inactive)	170	-0.883	0.284	0.578	-14% (inactive)	-0.428 (inactive)	-0.000152 (inactive)	0.00144 (inactive)	100% (active)
O=c1[nH]c(-c2ccccn2)nc2ccccc12	336	-9% (inactive)	-102% (inactive)	126	0.0403	0.157	-1.25	1.48% (inactive)	-0.555 (inactive)	-4.4e-05 (inactive)	0.00479 (inactive)	34.7% (inactive)
CCOC(=O)c1cc2c(=O)n3ccccc3nc2n(Cc2ccccc2Cl)c1=N	339	0.5% (inactive)	-3.3% (inactive)	161	-0.704	0.973	1.09	-1.75% (inactive)	-0.39 (inactive)	-0.000121 (inactive)	0.00529 (inactive)	12.4% (inactive)
Cc1ccc(N(Cc2cc3ccccc3[nH]c2=O)C(=O)c2ccco2)c(C)c1	332	-14.8% (inactive)	-162% (inactive)	173	0.558	-1.26	0.6	-14% (inactive)	-0.459 (inactive)	-0.000111 (inactive)	0.00671 (inactive)	12% (inactive)
Cc1ccc(N2C(=O)C3ON(c4ccccc4)C(c4ccncc4)C3C2=O)c(C)c1 (stereo not drawn)	326	-7.9% (inactive)	-152% (inactive)	164	0.138	-0.827	-0.00414	-12.3% (inactive)	-0.437 (inactive)	-0.000117 (inactive)	0.00457 (inactive)	0.697% (inactive)
COc1cccc(-c2nc(NCCN3CCOCC3)c3ccccc3n2)c1O	355	-7.9% (inactive)	21.8% (inactive)	164	-0.211	-0.437	-0.66	21% (inactive)	-0.395 (inactive)	-0.00024 (inactive)	0.00346 (inactive)	95% (active)
COc1ccc(NCc2cc3ccccc3[nH]c2=O)cc1	254	-8.8% (inactive)	-69.8% (inactive)	90	-0.199	-0.583	0.127	-12.3% (inactive)	-0.408 (inactive)	-3.2e-05 (inactive)	0.00788 (inactive)	7.35% (inactive)
COc1ccccc1-c1cc(-c2cc(Cl)ccc2O)n[nH]1	259	-13% (inactive)	-9.5% (inactive)	129	1.7	-0.531	-0.306	7.01% (inactive)	-0.453 (inactive)	-1.7e-05 (inactive)	0.0086 (inactive)	-19.8% (inactive)
C=CCOc1nc(-c2ccncc2)nc2ccccc12	345	4.5% (inactive)	-73.4% (inactive)	130	0.583	-0.0101	-0.88	16.1% (inactive)	-0.491 (inactive)	-3.3e-05 (inactive)	0.00589 (inactive)	79.7% (active)
